# Reference: PubChem BioAssay
# The source made the active and inactive calls. How the calls were made is not given here.
# Biological target: Pantothenate synthetase (Mycobacterium tuberculosis (strain ATCC 25618 / H37Rv)) (UniProt P9WIL5)
# Assay: Recombinant Mtb pantothenate synthetase (PanC) inhibitors, coupled enzyme, confirmatory (AID 375);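 further: 0% = full reaction with vehicle and 100% = no enzyme background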
# Details: coupled enzyme assay; at 10 µM, stronger effect = higher value
# Chain of Pantothenate synthetase (Mycobacterium tuberculosis (strain ATCC 25618 / H37Rv)) (P9WIL5 whole entry, looked up): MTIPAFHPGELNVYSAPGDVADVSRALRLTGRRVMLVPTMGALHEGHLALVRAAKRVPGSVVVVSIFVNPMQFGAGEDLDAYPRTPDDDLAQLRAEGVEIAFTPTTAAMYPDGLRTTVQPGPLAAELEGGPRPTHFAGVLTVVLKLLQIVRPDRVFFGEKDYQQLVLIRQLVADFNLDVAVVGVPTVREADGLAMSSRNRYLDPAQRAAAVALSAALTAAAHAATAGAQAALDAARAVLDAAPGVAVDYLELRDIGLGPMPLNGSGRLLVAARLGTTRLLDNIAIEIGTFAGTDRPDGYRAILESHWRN
row,Structure (SMILES),inhibition
1,C(=N\n1cnnc1)/c1cccc(OCCOc2ccccc2)c1,0% (inactive)
2,COc1ccc(N2Cc3ccccc3C2)cc1Cl,0% (inactive)
3,CCOC(=O)C1CCCN(C(=O)c2cn(C)c(=O)c3cc(OC)c(OC)cc23)C1 (centres undefined),0% (inactive)
4,CN(C)C(=O)CN(c1ccc(F)c(Cl)c1)S(C)(=O)=O,5% (inactive)
5,CCOc1ccc2nc(SCC(=O)Nc3ncccn3)[nH]c2c1,0% (inactive)
6,Cc1c(C(=O)OCC(C)C)[nH]c2c1C(=O)CC(c1ccco1)C2 (centres undefined),1% (inactive)
7,COC(=O)c1ccc(CSc2nc3c(cnn3-c3ccc(C)c(C)c3)c(=O)[nH]2)o1,3% (inactive)
8,O=C(Nc1ccc2c(c1)OCO2)c1cncc(Br)c1,8% (inactive)
9,CC(C)Cc1nc(S(=O)(=O)c2ccc(Cl)cc2)c(N2CCOCC2)o1,0% (inactive)
10,Cc1cc(C)c(S(=O)(=O)N(C)CC(N)=O)c(C)c1,0% (inactive)
11,O=c1[nH]c(SCc2ccc(F)cc2)nc2c1cnn2-c1ccc(F)cc1,0% (inactive)
12,CC(C)NC(=O)c1ccc2c(c1)nnn2C,0% (inactive)
13,Cc1cccn2c(=O)c3cc(C#N)c(=NC(=O)c4ccncc4)n(Cc4ccco4)c3nc12,0% (inactive)
14,COC(=O)Nc1sc2c(c1C(N)=O)CCCCCC2,2% (inactive)
15,O=C(CCn1c(=O)sc2ccccc21)Nc1nccs1,0% (inactive)
16,O=C1c2ccccc2C(=O)N1CCC(=O)N1CCc2ccccc21,0% (inactive)
17,Cc1ccc(S(=O)(=O)N(C)CC(=O)NC2CCCC2)cc1,0% (inactive)
18,COc1ccc(-c2nnn(CCc3nn[nH]n3)n2)cc1OC,0% (inactive)
19,COc1cc(S(=O)(=O)n2nnc3ccccc32)c(OC)cc1Cl,3% (inactive)
20,COc1cc(C2C(C#N)=C(N)Oc3cc(N)ccc32)cc(OC)c1OC (centres undefined),2% (inactive)
21,O=C(COC(=O)c1ccccc1O)Nc1ccc(OC(F)F)cc1,0% (inactive)
22,O=C(c1ccc(S(=O)(=O)N2CCOCC2)cc1)N(c1ccc(F)cc1)C1C=CS(=O)(=O)C1 (centres undefined),0% (inactive)
23,C=CCNC(=O)CSc1ccc(Cl)cc1,0% (inactive)
24,CC(C)CNc1oc(-c2ccc(F)cc2)nc1C#N,2% (inactive)
